# Laboratory results published in PubChem BioAssay (NCATS).
# “And” between values parts separate entries of the source, which are not always exact repeats. Identical values can stand only once. Results filed as inconclusive are left out. The source made the active and inactive calls. Unless noted, calls follow the shape of the dose curve; as a rule, active = well fitted inhibition curve with a large enough effect; inconclusive = small, poorly fitted or top-dose-only effect; inactive = no such curve, though single readings can be large or run the other way.
# Columns and labels:
# [1] = qHTS profiling of the MIPE4 collection as inhibitors of Plasmodium falciparum (DD2) proliferation (AID 743345; call rule not given here); details: P. falciparum Dd2 in erythrocytes, SYBR Green DNA, 72 h; at 28.5 µM (top of the series) unless noted
# Outline: (§1)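 Parasite DNA was quantified by SYBR Green I fluorescence (ex 485, em 535 nm) after overnight lysis in saponin/Triton buffer at room temperature. Cultures at 0.3% parasitemia and 2.5% hematocrit were first exposed to compound for 72 h at 37 C; signals were normalised to artemisinin (0.29 uM) and vehicle wells.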
# [2] = qHTS profiling of the MIPE4 collection as inhibitors of Plasmodium falciparum (DD2) proliferation (Rep 2) (AID 743346; call rule not given here); details: P. falciparum Dd2 in erythrocytes, SYBR Green DNA, 72 h; at 28.5 µM (top of the series) unless noted
# Outline: as §1
# [3] = qHTS profiling of the MIPE4 collection as inhibitors of Plasmodium falciparum (HB3) proliferation (AID 743347; call rule not given here;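 also: plate controls were DMSO vehicle wells for no effect and artemisinin wells for full effect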); details: P. falciparum HB3 in erythrocytes, SYBR Green DNA, 72 h; at 28.5 µM (top of the series) unless noted
# Outline: as §1
# [4] = High-throughput drug toxicity screening in the BPDCN cell line Gen2.2 (AID 1224824; call rule not given here;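 also: cells exposed to compounds for 48 h before reading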); details: Gen2.2 BPDCN cells; at 45.8 µM (top of the series) unless noted
# Outline: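 Readout is ATP luminescence from Gen2.2 cells after two days of drug exposure in serum-containing medium at 37 °C. Values express percent activity, with vehicle defining full signal and 9.2 uM bortezomib defining zero.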
# [5] = High-throughput drug toxicity screening in the BPDCN cell line Cal-1 (AID 1224825; call rule not given here;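 also: cells exposed to compounds for 48 h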); details: Cal-1 BPDCN cell viability, qHTS; at 45.8 µM (top of the series) unless noted
# Outline: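 Viability of the BPDCN line Cal-1 is measured as ATP-based luminescence (CellTiter-Glo) following 48 h incubation with compounds. Percent activity uses DMSO-treated wells as 100% and 9.2 uM bortezomib as 0%.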
# [6] = qHTS assay for measurement of the activity of small molecule inhibitors on Zika virus induced Caspase-3 activity in human iPSC derived neural progenitor cells (hNPCs) (AID 1224857); also: nearly all actives have a fitted effect of over 65% in size; also: potency is read from the fitted curve at half-maximal effect
# Outline: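 Percent inhibition of virus-induced caspase-3/7 luminescence (Caspase-Glo), scaled between uninfected cells and Zika-infected cells. hNPCs received compound 1 hr before ZIKV at 2 FFU/cell, with 6 hours infection at 37 C.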
# [7] = qHTS assay for measurement of the activity of small molecule inhibitors on Zika virus induced Caspase-3 activity in human astrocytoma cells (AID 1224859); also: potency is read from the fitted curve at half-maximal effect
# Outline: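 Luminescent caspase-3/7 read-out (30 min reagent, room temperature) in human SNB-19 cells infected 6 h with ZIKV (2 FFU/cell) after 1 h compound pre-incubation; Data were normalised to uninfected and infected wells.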
# [8] = qHTS Screen of the MIPE 4.0 Collection Against Ewings Sarcoma (RDES) (AID 1259252); also: nearly all actives have a fitted effect of over 35% in size; also: potency is read from the fitted curve at half-maximal effect
# Outline: (§2)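 Measured: ATP luminescence (CellTiter-Glo) 10 min after reagent addition, following 48 h drug treatment. Relative luciferase units converted to percent activity, with no-cell wells as full and DMSO wells as zero inhibition.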
# [9] = qHTS Screen of the MIPE 4.0 Collection Against Ewings Sarcoma (TC71) (AID 1259253); also: nearly all actives have a fitted effect of over 40% in size; also: potency is read from the fitted curve at half-maximal effect
# Outline: as §2
# [10] = qHTS Screen of the MIPE 4.0 Collection Against Ewings Sarcoma (EW8) (AID 1259255); also: nearly all actives have a fitted effect of over 35% in size; also: potency is read from the fitted curve at half-maximal effect;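 as to viability: 100% = DMSO-treated cells and 0% = medium-only wells without cells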
# Outline: as §2
Compound,"parasite growth remaining, % of DMSO control (lower = more inhibition) [1]","parasite growth, % of control (lower = inhibition) [2]","growth, % of control [3]","cell viability, % of control (lower = more cytotoxic) [4]",viability (% of control) [5],Potency [6],Potency [7],Potency [8],Potency [9],Potency [10]
C[Se]CCC(N)C(=O)O (configuration not stated),105% [at 57.5 µM],135% [at 57.5 µM],86.5% [at 57.5 µM],170% [at 92.2 µM],109% [at 92.2 µM],inactive,inactive,inactive,inactive,inactive
CCCCCCCCCCCCCCCCCCCCCCO,124%,137%,105%,148%,105%,inactive,inactive,inactive,inactive,inactive
O=C(CS(=O)Cc1ccco1)NCC=CCOc1cc(CN2CCCCC2)ccn1 (configuration not stated),95.7%,53.3%,86.8%,120%,112%,inactive,inactive,inactive,inactive,inactive
COc1c(O)cc2c(c1O)[C@@H]1O[C@H](CO)[C@@H](O)[C@H](O)[C@H]1OC2=O,100%,81.9%,116%,123%,97.8%,inactive,inactive,inactive,inactive,inactive
Nc1nc(N)c(N=O)c(OCC2CCCCC2)n1,79.9%,32.9%,36.5%,18.1%,15.6%,inactive,inactive,14.8 µM (active),16.6 µM (active),18.7 µM (active)
Cc1cc(Cl)ccc1OCCCC(=O)NO,72.9%,42.1%,41.9%,21.7%,3.6%,inactive,inactive,0.743 µM (active),9.35 µM (active),1.05 µM (active)
CCN(CC)C(=S)SSC(=S)N(CC)CC,92.7%,53.4%,64.3%,6.77%,3.25%,10 µM (active),inactive,0.118 µM (active),0.0132 µM (active),0.0187 µM (active)
CC1=C(C)C(=O)C(C(CCCCCC(=O)O)c2ccccc2)=C(C)C1=O (configuration not stated),87.9%,46%,74.4%,195%,115%,inactive,inactive,inactive,inactive,inactive
c1cnc2cc3c(cc2n1)C1CNCC3C1,96.8%,52.2%,68.4%,95.8%,97.2%,inactive,inactive,inactive,inactive,inactive
Cc1c(OCC(F)(F)F)ccnc1CS(=O)c1nc2ccccc2[nH]1 (configuration not stated),–,–,–,595%,100%,inactive,inactive,–,–,–
CC1(C)C(=O)N(CCN2CCC(C(=O)c3ccc(F)cc3)CC2)c2ccccc21,15.4%,26.2%,34.5%,37.4%,85.6%,inactive,inactive,inactive,inactive,inactive
CCCS(=O)c1ccc2nc(NC(=O)OC)[nH]c2c1 (configuration not stated),–,–,–,32.3%,13.7%,10 µM (active) and 16.6 µM (active),20.9 µM (active),20.9 µM (active),23.5 µM (active),20.9 µM (active)
CC1=C(C(=O)O)N2C(=O)[C@@H](NC(=O)[C@H](N)C3=CCC=CC3)[C@H]2SC1,87.3%,74.3%,51.2%,145%,99.4%,inactive,inactive,inactive,inactive,inactive
O=C(O)c1cccnc1Nc1cccc(C(F)(F)F)c1,87.2%,77.4%,74%,122%,88.7%,inactive,inactive,inactive,inactive,inactive
CN(C)CCc1c[nH]c2ccc(Cn3cncn3)cc12,102%,62.6%,99.9%,102%,54.2%,inactive,inactive,inactive,inactive,inactive
NS(=O)(=O)c1cc(C(=O)O)c(NCc2ccco2)cc1Cl,103%,–,84.6%,75.9%,108%,inactive,inactive,inactive,inactive,inactive
CC(C)C[C@H](NC(=O)[C@H](Cc1ccccc1)NC(=O)c1cnccn1)B(O)O,7.19%,7.61%,3.13%,3.61%,3.36%,inactive,inactive,0.0332 µM (active),0.0418 µM (active),0.0166 µM (active)
CN(C)c1ccc2nc3ccc(=[N+](C)C)cc-3sc2c1,16.9% and 18.5%,6.81% and 13.3%,43.4% and 10.1%,10.9%,8.34%,inactive,inactive,2.35 µM (active),3.72 µM (active),4.69 µM (active)
CN(C)C(=O)[C@H](O)[C@H](Cc1ccccc1)NC(=O)c1cc2cc(Cl)ccc2[nH]1,54.1%,13.9%,2.28%,238%,43.4%,inactive,inactive,18.7 µM (active),16.6 µM (active),23.5 µM (active)
CCOC(=O)C1=C[C@@H](OC(CC)CC)[C@H](NC(C)=O)[C@@H](N)C1,–,–,–,152%,106%,inactive,inactive,inactive,inactive,inactive
